Consider 53 compounds from ChEMBL document CHEMBL4513216, “Probing the Open Global Health Chemical Diversity Library for Multistage-Active Starting Points for Next-Generation Antimalarials” (ACS Infect Dis, 2020).

In all, about 65,000 compounds went through this assay and about 2,100 (3.2%) showed an effect of 50% or more. The median lay at about -52%. The entries come from a sample that favours strong results as a whole.

The subject of this assay is Plasmodium falciparum. Put plainly: Screen against P. falciparum Asexual Blood Stage (ABS), at 5uM. In kind it is functional, Dd2. Conditions: tested at 5 uM.
For `NC1CCCc2c1cnn2-c1cc(F)cc(F)c1` (stereo not drawn), the INHIBITION was 53.6%.

Regarding `CN(C)C(C)(C)CNC(=O)C(C)(C)c1ccccc1F`, the INHIBITION is 53.3%. The result for `CCOCCN1CCN(Cc2nc(CC(C)C)no2)CC1` reads 18.6%. The result for `Oc1cccc(CN2CCN(C3CCc4ccccc4C3)CC2)c1` (stereo not drawn) reads 14.6%; that for `CCOC(=O)CNC(=O)NCc1cccn1Cc1ccccc1F`, -158%.

For the compound `COc1cc(F)c(S(=O)(=O)N2CCN(C)Cc3ccccc32)cc1OC`, the INHIBITION was 13.8%. Turning to `CN(Cc1ccc(N(C)C)cc1)C(=O)c1cc2c([nH]c1=O)CCCC2=O`, the INHIBITION worked out at 50.8%. `Cc1nnc2n1CCN(Cc1ncc(-c3ccc(F)cc3)o1)C2`: the INHIBITION was 8.55%.

For the compound `CN1C[C@H](c2ccccc2)[C@H]2CN(C(=O)Cc3ccc(O)cc3)CC[C@H]21`, the INHIBITION stood at 58%. The result for `Cc1cc(NC(=O)C(C)N2CCN(c3ccc(C#N)cc3F)CC2)no1` (stereo not drawn) reads -124%.

`O=C(O)c1ccccc1-c1ccc(CNC(=O)C2CCOCC2)cc1`: the INHIBITION was -63.2%. The same measure for `N#CCCN(C(=O)CN1CCCC1c1ccsc1)c1ccccc1F` (stereo not drawn): 69.7%; for `NC(=O)c1cccc(CN2CCc3c(ncn3C3CC3)C2)c1`: -158%.

For the compound `Cc1nn(C)c2c(NC3CCCC3)nc(C3CC3)nc12`, the INHIBITION is -18.7%. The same measure for `COC(=O)c1ccc(NC(C)c2ccc3c(c2)NC(=O)CO3)nn1` (stereo not drawn): -143%; for `CCC[C@@H]1CN(C(=O)c2ccccc2-c2ccccc2)C[C@H]1N(C)C`: 22.2%; for `COCC1CC2(CCN(Cc3ccc(C)o3)CC2)CN1C(C)C` (stereo not drawn): 34.5%. The result for `Cc1cc(C)c(N(CC(O)CNCc2ccco2)S(C)(=O)=O)c(C)c1` (stereo not drawn) reads 60.7%.

In the case of `Cc1ccc2nc(C3CCCN3Cc3cccc(CCN)c3)[nH]c2c1` (stereo not drawn), the INHIBITION is listed as 41.2%. The result for `CN(C)c1ccccc1CN1CCCC(N2CCCC2=O)C1` (stereo not drawn) reads -44.5%; that for `Cc1ccc(N2CCC(Nc3ccc4nnc(C)n4n3)CC2)nc1`, -89%. The same measure for `OC1(CN2CCC(Oc3cccc(C(F)(F)F)c3)CC2)CNCCOC1` (stereo not drawn): 64.7%; for `Cc1c(NC(=O)c2ncn[nH]2)cccc1C(=O)NC(C)(C)C`: -21%; for `O=C1CC[C@H]2CN(Cc3cccnc3)CC[C@H]2N1CCc1c[nH]cn1`: -154%. The result for `CC(C)Cn1cncc1CNC(=O)c1cccc(CC2CCNCC2)c1` reads -83.2%; that for `Cc1cccc(NC2CCc3c2[nH]c(=O)n(C2CCCCC2)c3=O)c1C` (stereo not drawn), -28.8%. In the case of `COCCN1CCC(c2nc3ccc(N4CCCC4)cn3n2)CC1`, the INHIBITION is given as -45.6%. Take `FC1(F)CCN(Cc2ccncc2)CC12CCN(c1cccnc1)C2` (stereo not drawn): the INHIBITION is reported as 19.1%.

Consider `Cc1ccc(C)c(OCc2nnc(SCC3CCCN(C)C3)o2)c1` (stereo not drawn), for which the INHIBITION turned out to be 60.3%.

For the compound `CNC(=O)c1nc(CN2CCOC(C(F)(F)F)C2)no1` (stereo not drawn), the INHIBITION was -43.7%. The same measure for `CN1CCOCC2(CCCN(C(=O)c3ccc(-n4cccc4)cc3)C2)C1` (stereo not drawn): 28.9%; for `Cc1nccn1CCC1CCCCN1Cc1ccncc1` (stereo not drawn): -88.5%. The same measure for `Cc1cnn(CC2CCCN2Cc2nccn2C)c1` (stereo not drawn): -72.8%; for `CN1CCCC1CNC(=O)CCCOc1ccc(I)cc1` (stereo not drawn): 59.8%; for `CNC(=O)c1cccc(CNC(C)c2cc(C)ccc2OC(F)F)c1` (stereo not drawn): 60.1%. Turning to `COc1ccccc1OC1CN(C(=O)C(c2ccc(F)cc2)N(C)C)C1` (stereo not drawn), the INHIBITION was 3.3%. The result for `Cc1cccc(C(=O)N2CC[C@]3(C[C@H](OCc4ccccn4)CO3)C2)c1` reads -121%; that for `Cc1noc(C(C)C)c1C(=O)NCc1cccc(CN(C)C)c1`, -13.6%; that for `CN(C)C(=O)CNC(=O)c1ccc2ccc(N(C)CC3CC3)n2c1`, -73.5%.

Turning to `Cc1ccc(C(=O)N2Cc3ccccc3OC3(CCOCC3)C2)cn1`, the INHIBITION was found to be -43.5%.

Consider `Cn1nccc1CCNC(=O)[C@H]1CNC[C@H](C(=O)N2CCCC2)C1`, for which the INHIBITION was -22.7%. The result for `Cc1ccccc1-c1cncc(C2CCN(C)CC2)n1` reads -69.9%; that for `CC(NCC1(N(C)C)CCOCC1)c1ccc(SC(F)F)cc1` (stereo not drawn), 52.35%.

`COC(=O)c1cccc(S(=O)(=O)NCC(c2ccco2)N2CCCC2)c1` (stereo not drawn): the INHIBITION is 19.7%. The same measure for `COCC1CN(Cc2ccccn2)Cc2nn(C)cc21` (stereo not drawn): -9.17%; for `Cc1ccc(CN(Cc2ncc[nH]2)C2CC(C)(C)NC(C)(C)C2)o1`: -15.9%. Take `CC(C)C(C(=O)N1CCCN(c2nccs2)CC1)n1cncn1` (stereo not drawn): the INHIBITION is -114%. The result for `COCCCNC(=O)c1cc(C(C)C)nc(N2CCCC2)n1` reads -93.7%. The result for `CN1CC2(CNCCN(C(=O)Nc3ccccc3)C2)CC1=O` (stereo not drawn) reads 33.2%; that for `CCOC(=O)[C@]12CCCN(Cc3cccs3)C[C@H]1CN(CC(C)C)C2`, 14.6%; that for `CCN(CC)CCn1cnc(-c2ccccc2)c1-c1cnc(C)s1`, 54.2%.

Turning to `COC(=O)c1cccc(C(=O)N(CCC#N)CC(C)(C)C)c1`, the INHIBITION was found to be -61.6%. The same measure for `Cn1nc(C2CCCN(Cc3ccc(F)c(F)c3)C2)c2nccnc21` (stereo not drawn): 23.4%.
